Only some compounds are listed: those with a hit (about 11% of all), similar ones and a draw of the others.
L major viab – reduces viability of Leishmania major promastigotes; inhibition, % at 10 µM; AID 1063; resazurin fluorescence viability; 9% of 200,000 active; in the data active = inhibition above about 50%;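 also: promastigotes grown with compound for 44 hours at 28 °C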
WT yeast gro inh – growth inhibition of WT yeast, mitochondrial fusion screen | mitochondrial fusion phenotypic screen, WT strain | 2.1% of 190,000 active | AID 1362 | inhibition, % at 10 µM; in the data active = inhibition above about 58%; tested in S. cerevisiae
Autophagy HCS – autophagy modulation, high-content screen. MEF GFP-LC3 puncta imaging; test concentration mostly 10 µM. calls only at 10 µM (by protocol). 0.98% of 190,000 active. AID 463193;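 active = percentage of spot-positive cells more than 3 SD above its plate mean, without a fluorescence outlier flag or 80% toxicity; inconclusive = no clear call, values can overlap the other calls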;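 also: spot-positive cell cutoff set from DMSO-treated cells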
Ins promoter up – MIN6 insulin promoter up-regulation; MIN6 insulin promoter-GFP reporter, high-content imaging; hits give high values; z-score at 5 µM; 0.3% of 190,000 active;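 active = z-score above 3 at 5 µM with at least 500 cells counted in the well; inconclusive = wells under 500 cells, flagged as cytotoxic or low count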
INS promoter inh – TRM-6 insulin promoter activity inhibition. TRM-6 cells (human fetal islet line), insulin promoter-eGFP reporter, imaging; reporter expression induced with tamoxifen. inhibition, % at 2 µM. 0.9% of 130,000 active. AID 1273;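 active = inhibition above the mean plus 3 SD, with well images judged a real hit on visual review, cut at about 60% in these data, passing the limit was not always enough; inconclusive = inhibition over the cutoff but images rejected on review; inactive = inhibition not above the cutoff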
Starred values were filed as active, the others as inactive; i = inactive; ? = inconclusive; / = no result given; + = active, no number.

SMILES	L major viab	WT yeast gro inh	Autophagy HCS	Ins promoter up	INS promoter inh
CCCCCC1CCC(c2n[nH]c(=S)n2C)CC1 (stereo unspecified)	9.8	65.1*	i	0.79	/
CNC(=S)/N=C/NOCc1c(Cl)cccc1Cl	43.1	41.1	i	-1.72	-3.7
Fc1ccc(OCCOCCNCC2CCCO2)cc1 (stereo unspecified)	31.1	-6.7	i	/	-32.0
Cc1ccc2nc(NC(=O)C3CCCN(S(=O)(=O)c4cccc5nonc45)C3)sc2c1 (stereo unspecified)	/	/	/	0.77	/
CCCOc1ccc(Cl)cc1CNc1ccccc1	1.9	34.4	i	-0.07	/
COCCOC(=O)c1[nH]c2c(c1C)C(=O)CC(c1ccc(F)cc1)C2 (stereo unspecified)	14.5	-5.8	i	-0.18	/
O=C(NCc1ccco1)c1cc2cc3ccc(Cl)cc3nc2o1	5.5	2.9	i	0.23	-27.3
Cn1nc(C(=O)Nc2cccc(C(F)(F)F)c2)ccc1=O	98.6*	15.1	i	0.13	-38.9
O=S(=O)(N1CCCCC1)n1c(Cc2ccccc2)nc2ccccc21	54.2*	8.1	i	-0.03	-11.1
COc1ccc(CNC(=O)C(C#N)c2nc3ccccc3nc2N2CCN(C)CC2)cc1 (stereo unspecified)	23.4	-0.8	i	-0.78	-15.4
N#C/C(=C\c1cccc2ccccc12)c1nn(-c2ccccc2)c(N)c1C#N	32.3	/	i	/	23.3
CC(C)(C)NC(=O)C(c1ccncc1)N(Cc1ccc(F)cc1)C(=O)c1ccc(-c2ccccc2)[nH]1 (stereo unspecified)	98.5*	29.6	i	-0.48	28.6
O=S(=O)(NCC(c1cccnc1)N1CCOCC1)c1ccc(Cl)cc1 (stereo unspecified)	13.6	0.0	i	/	-20.0
Cc1c(C(=O)N2CCC(C)CC2)sc2ncnc(N(C)c3ccccc3)c12	12.9	87.9*	i	-0.52	-13.9
Cc1ccc(-c2c[n+](CC(=O)Nc3cc(=O)n(C)c(=O)n3C)c3n2CCC3)cc1	13.8	-2.7	i	-0.1	0.0
CN(C)CCCN(C(=O)/C=C/c1cccs1)c1nc2ccc(F)cc2s1	16.5	85.8*	i	?	-55.6
CCOC(=O)c1ccc2c(c1)N(Cc1ccccc1C)C(=O)c1ccccc1S2=O (stereo unspecified)	99.2*	-11.7	i	/	33.3
O=c1c2ccccc2nc(SCCN2CCOCC2)n1CCc1ccccc1	3.7	23.4	i	-0.49	/
CCOc1ccc(N2C(=O)C(CC(=O)Nc3ccc(F)cc3)N(Cc3ccccn3)C2=S)cc1 (stereo unspecified)	67.8*	-6.9	i	0.18	-107.1
COc1ccc(-c2ccc(SCC(=O)c3ccccc3)nn2)cc1OC	60.7*	5.9	i	0.04	/
CC(C)(C)c1ccc(S(=O)(=O)N2CCSC2)cc1	31.6	-8.8	i	-0.28	50.0
COCCN1Cc2cccc(C(=O)NC(C)CCc3ccco3)c2C1=O (stereo unspecified)	-5.0	-7.4	i	-0.91	0.0
COc1ccc(CSc2nc3ccccc3c(=O)n2CCCN2CCOCC2)cc1F	97.9*	45.9	i	-0.52	/
COc1cc(SC)ccc1C(=O)N(Cc1ccccc1)c1ccccn1	/	/	/	-0.2	/
C=CCN(c1ccccc1Cl)S(=O)(=O)c1cccc(C(=O)NCCc2ccc(OC)cc2)c1	63.5*	6.9	i	/	/
SMILES	L major viab	WT yeast gro inh	Autophagy HCS	Ins promoter up	INS promoter inh
O=c1c2ccccc2nc2n1CC/C2=C/N1CCN(c2cccc(C(F)(F)F)c2)CC1	54.6*	14.2	i	0.25	6.1
CCOC(=O)c1cnc2ccc(OCC)cc2c1N1CCN(c2ccccc2)CC1	34.7	73.8*	i	-2.57	-10.8
O=C(c1ccco1)N1CCN(C(c2ccccc2Cl)c2nnnn2Cc2cccs2)CC1 (stereo unspecified)	53.0*	-0.4	i	-1.37	-30.3
COc1cccc(NC(=O)c2cc(CN3C(=O)c4ccccc4C3=O)ccc2OC)c1	88.7*	10.2	i	0.19	35.1
S=C(NCCCN1CCOCC1)N1CCN(c2nc(-c3ccc(Cl)cc3)cs2)CC1	75.6*	88.7*	i	-1.09	-7.1
CC1CCCCN1CCNC(=O)Cn1nc(-c2ccccc2)ccc1=O (stereo unspecified)	-4.3	-3.4	+	0.27	/
N#Cc1cn(CC(=O)N2CCc3ccccc3C2)c2ccccc12	32.1	13.1	i	-0.63	14.3
Cc1cccc(C(=O)Oc2ccccc2/C=N/NC(=O)c2ccc(NC(=O)C(C)(C)C)cc2)c1	23.1	11.0	i	/	-59.4
CC(C)(C)NCCCCOc1ccc(F)cc1	99.5*	7.8	i	0.36	13.3
COc1cc(OC)nc(-n2ncc(Br)c(Br)c2=O)n1	100.3*	14.3	i	?	/
COc1ccccc1C(=O)N1CCN(Cc2cn[nH]c2-c2ccc(F)cc2F)CC1	-4.5	-8.8	i	0.6	/
COC(CNC(=O)c1ccc(N2CCc3ccccc32)c([N+](=O)[O-])c1)OC	95.8*	-24.9	i	0.12	18.9
C/C(=C\C(=S)Nc1ccccc1)Nc1cccc2ccccc12	17.2	48.5	i	-0.35	18.8
C=CCn1c(O)c(N=NC(=S)Nc2ccccc2F)c2cc(S(=O)(=O)N3CCOCC3)ccc21	-0.6	25.5	i	-2.78	/
CN(C)S(=O)(=O)c1cccc(NC(=O)Cc2ccc(Cl)cc2)c1	67.2*	10.5	i	0.37	-9.1
CCCCCCCCCCn1c2c(c(=N)c3c1CCC3)CCC2	100.5*	2.6	i	?	-86.0
CCCC(=O)NC(c1ccco1)c1cc([N+](=O)[O-])c2cccnc2c1O (stereo unspecified)	3.7	-27.2	i	-0.44	-6.7
Clc1ccc(OCCCNCc2ccccc2)c(Br)c1	91.4*	35.9	i	0.95	20.0
CCN1CCN(CCCCSc2ccccc2)CC1	77.8*	-18.5	i	-0.08	/
COc1ccc(Br)cc1S(=O)(=O)NCCCN1CCOCC1	-4.3	-6.5	i	0.65	17.9
CN(C)c1ccc(/C=C/c2ccc3ccccc3n2)cc1	/	/	/	7.29*	/
COc1ccc(NC(=O)COC(=O)C2CC3C=CC2C3)cc1 (stereo unspecified)	-3.9	-0.3	i	-0.05	79.0*
O=C(NNC(=O)c1cc(O)c(O)c(O)c1)NC1CCCCC1	91.7*	-1.4	i	-0.99	/
